# A3A deaminase = human APOBEC3A DNA deaminase inhibition; P31941; recombinant A3A, FAM/TAMRA ssDNA deamination fluorescence; inhibition, % at 20 µM; 330,000 tested, 0.41% active; AID 493011;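 active = at least 40% inhibition at 20 µM here, with at most 30% in a related deaminase screen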;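 note: plate controls were A3A with DMSO for no effect and wells lacking A3A enzyme for full effect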
# APOBEC3G inh = APOBEC3G (human) deaminase inhibition | recombinant A3G, ssDNA deamination FAM/TAMRA fluorescence | inhibition, % at 20 µM | 330,000 tested, 0.28% active;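 active = inhibition of at least 40% at 20 µM, with no more than 30% in the related APOBEC3A deaminase screen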;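 note: plate controls were DMSO wells with A3G for no effect and wells lacking A3G enzyme for full effect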
# LANA-H2A inh = blocks KSHV LANA binding to histone H2A/H2B. Q9QR71. cell-free LANA-H2A/H2B peptide, fluorescence polarization. inhibition, % (concentration not given with the values). 320,000 tested, 0.6% active. AID 2629; in the data active = inhibition mostly above about 10%, no sharp cut-off; inactive = mostly below about 6.7%
# HDAC3 inhib = human HDAC3 inhibition; inhibition, % at 8.3 µM; 320,000 tested, 0.15% active; recombinant HDAC3, fluorogenic peptide/trypsin coupled, fluorescence; O15379; in the data active = inhibition above about 26%, passing the limit was not always enough
# Numbers without * were called inactive; u = inconclusive; x = no result shown; + = active, no number. Only some compounds are listed: those with a hit (about 1.4% of all), similar ones and a draw of the others.
SMILES,A3A deaminase,APOBEC3G inh,LANA-H2A inh,HDAC3 inhib
Cc1ccc(S(=O)(=O)N[C@H](C(=O)NC2CCC(C)CC2)C(C)C)cc1 (stereo not given in full),3.0,-3.3,-0.6,1.2
C=CC[C@@H](CC(=O)N[C@@H](CO)Cc1ccccc1)C(=O)N[C@H](COC(=O)[C@@H](CC=C)Cc1ccc(F)cc1)Cc1ccccc1,0.3,-7.7,2.4,0.3
c1ccc(-c2nc(-c3cccnc3)n[nH]2)cc1,-1.8,-8.7,-1.4,-2.5
COc1ccc2cc(C[C@@H]3CC[C@@H](CNC(N)=O)O3)ccc2c1,0.8,4.4,x,x
CC1CCN(C(=O)CSc2nc(N)c(NC(=O)c3ccccc3)c(=O)[nH]2)CC1,-2.6,0.8,47.7*,-5.3
CC(=O)C[C@H](O)CC(=O)[C@@H]1OC(=O)[C@H](C)C/C=C\Cc2ccccc21,-3.2,-2.9,+,4.9
N#Cc1c(SCc2c(Cl)cccc2Cl)nc(N)[nH]c1=S,-3.0,-9.5,11.2*,1.0
CCN(C[C@H]1N[C@@](Cc2ccccc2)(C(=O)OC)[C@H]2C(=O)N(Cc3ccccc3)C(=O)[C@@H]12)C(=O)C1CCCCC1,-0.4,-0.8,x,x
COC(=O)c1c(C)[nH]c(C(=O)C(C)Sc2nnc(-c3cc(OC)c(OC)c(OC)c3)o2)c1C (stereo not given),-1.7,-2.1,3.0,1.9
COc1ccc(CCNC(=O)c2c[nH]c3ccc(F)cc3c2=O)cc1OC,0.6,1.2,-0.9,7.1
Cc1ccccc1CS(=O)(=O)c1nnc([C@H](CC(C)C)NC(=O)OC(C)(C)C)o1,1.0,-0.8,-4.3,38.1*
CC1CN(C(=O)COC(=O)/C=C/c2cccc([N+](=O)[O-])c2)CC(C)O1 (stereo not given),0.6,-0.5,0.3,13.0
CC(=O)Oc1c(Cl)cc(N(C(C)=O)S(=O)(=O)c2ccccc2)c2ccccc12,-2.0,0.7,9.8,0.1
O=C(NCc1ccncc1)C(=O)NC1CC1,-6.0,-1.7,+,-5.4
CC1CCCC(NC(=O)Cn2c(Cl)nc3c2c(=O)n(C)c(=O)n3C)C1C (stereo not given),3.0,-1.1,-5.7,-9.3
C=CC[C@@H](CC(=O)N[C@H](CO)Cc1ccccc1)C(=O)N[C@@H](COC(=O)[C@@H](CC=C)Cc1ccc(F)cc1)Cc1ccccc1,-3.4,-5.2,174.9*,1.5
O=C(CC1SC(N2CCCC2)=NC1=O)Nc1ccc(C(=O)Nc2ncccc2O)cc1 (stereo not given),-1.8,-2.7,2.8,93.7*
COc1ccc(C(=S)N2CCN(c3cccc(Cl)c3)CC2)c(OC)c1,1.9,-1.5,-1.3,u
CCCCn1c(N)c(N(CC)C(=O)c2cccs2)c(=O)[nH]c1=O,0.1,-5.1,-0.7,-6.0
CCCSc1ccc([C@H]2N[C@@](CC(C)C)(C(=O)OC)[C@H]3C(=O)N(CC)C(=O)[C@@H]23)cc1,-0.5,-2.7,11.6,6.0
O=C(c1cc2cc(Br)ccc2o1)N1CCN(c2ccccc2)CC1,2.6,-2.5,16.0*,0.4
CC(C)(CN1CCc2ccccc2C1)NS(=O)(=O)c1ccc(Cl)cc1,-8.8,-5.3,25.0*,-2.9
CC(Oc1ccc(Cl)cc1)C(=O)Nc1nccs1 (stereo not given),-2.6,-2.4,21.2*,0.4
CC(C)(C)c1ccc(Cn2c(=O)cnc3ccccc32)cc1,0.3,0.6,16.8*,-0.7
COCC(C)NC(=O)c1ccc(CN2CCc3ccccc3C2)cc1 (stereo not given),0.4,-3.2,30.7*,1.5
SMILES,A3A deaminase,APOBEC3G inh,LANA-H2A inh,HDAC3 inhib
O=C(Nc1nccs1)c1ccc(Br)o1,0.3,-3.7,2.8,2.7
Cc1ccc(S(=O)(=O)n2nccc2-c2c(-c3ccc(Cl)cc3)noc2C)cc1,-3.6,-6.5,16.9*,-5.5
CCS(=O)c1ccccc1C(=O)OCC(=O)N1CCC(c2ccccc2)=N1 (stereo not given),-0.5,-4.8,-1.0,-5.3
Cc1ccnc(NS(=O)(=O)c2ccc(NS(=O)(=O)c3cc(Cl)ccc3Cl)cc2)n1,-8.5,-4.6,14.0*,2.6
COC(=O)C1=C(C)NC(C)=C(C(=O)OC)C1c1ccc(-c2cccc([N+](=O)[O-])c2)o1,-4.7,-12.0,1.3,35.0*
COc1ccc(/C=N/n2c(-c3ccccc3)n[nH]c2=S)cc1,-4.2,27.5,1.6,12.7
CC1(C)CC(=O)c2cnc(NC3CC3)nc2C1,-0.5,-2.9,18.3*,4.1
COc1ccccc1-c1nnc(SCC(=O)Nc2ccc(N3CCOCC3)cc2)n1C,1.3,4.6,1.3,-3.8
O=C(Nc1ccc(N2CCOCC2)c(S(=O)(=O)Nc2ccc(Cl)cc2)c1)c1ccc(=O)[nH]n1,37.5,7.9,-3.2,-0.1
CCOC(=O)C1(Cc2cccc(Cl)c2)CCCN(C(=O)c2ccoc2C)C1 (stereo not given),-3.3,-2.4,95.3*,0.2
CCOC(=O)C1=C(CSc2nc(-c3ccccc3)ccc2C#N)OC(N)=C(C#N)C1c1ccccc1 (stereo not given),-9.0,-9.4,198.1*,8.4
CCc1c(C)sc(NC(=O)c2ccoc2C)c1C(N)=O,-0.1,60.4*,0.1,10.3
O=C(/C=C/c1ccc(Br)o1)Nc1nccs1,6.4,-2.7,19.1*,-4.3

# Source: PubChem
